The list is not random: actives were taken first. Their share in the collection is about 5.7%.
ATXN2 expr inh = Primary qHTS for Inhibitors of ATXN expression; HEK-293 ATXN2-luciferase reporter, luminescence, 24 h; Potency, µM (top dose mostly 57 µM), inactives show top-dose activity change, negative = inhibition, usual class: inhibitors; 360,000 compounds, 0.72% hits; AID 1745845, 2022; further: potency means the concentration at half of the fitted maximal effect; on the % scale 0 is the no-effect control and ±100 the full control effect; nearly all actives have a fitted effect of over 55% in size
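ATXN2-luciferase reporter cells (luciferase flanked by upstream and downstream ATXN2 gene portions) were treated 24 h at 37 °C with compounds at up to 57 uM. SteadyGlo luminescence gave expression; GF-AFC fluorescence gave viability.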
IL1B secr inh = qHTS for Inhibitors of Inflammasome Signaling: IL-1-beta AlphaLISA Primary Screen | 360,000 compounds, 4.7% hits | activity change, % at 57.5 µM | THP-1 LPS/ATP IL-1B secretion, AlphaLISA, 16 h; stronger effect = lower value | AID 743279, 2014; in the data active means activity change below about -50%; inconclusive means mostly about -30% to -49%; further: on the % scale 0 is the no-effect control and ±100 the full control effect
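Secreted IL-1B measured by AlphaLISA bead assay after 16 h compound exposure of THP-1 cells; compounds (final up to 57.5 uM) added 1 h before LPS (250 ng/mL) and ATP (1.25 mM) stimulation; lower signal means less secretion.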
HepG2 viability = qHTS for Inhibitors of TGF-b: Cytotox Counterscreen; HepG2 CAGA-GFP viability, ATP luminescence, 18 h; Potency, µM (top dose mostly 46.1 µM), for the others: at the highest dose activity change, negative = cytotoxicity, actives largely listed as cytotoxic; 410,000 compounds, 0.76% hits; AID 588856, 2011; further: potency means the concentration at half of the fitted maximal effect
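HepG2 CAGA-GFP cells (1000/well, DMEM with 1% FBS) received compound, then TGF-beta at 500 pg/mL final, and were incubated 18 hours at 37 degrees C. Viability was read by CellTiter-Glo luminescence. Media-only wells were set as complete cell-killing and DMSO as no toxicity.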
TGFb inhibitor = qHTS for Inhibitors of TGF-b; HepG2 CAGA-GFP TGF-b/SMAD3 reporter, GFP fluorescence, 18 h; TGF-beta stimulated, 500 pg/mL final; Potency, µM (top dose mostly 46.1 µM), for inactives: at the highest dose activity, negative = inhibition, hits mostly inhibitors; 410,000 compounds, 1.2% hits; further: potency means the concentration at half of the fitted maximal effect; on the % scale 0 is the no-effect control and ±100 the full control effect; nearly all actives have a fitted effect of over 65% in size
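GFP signal (ex488/em500-530) from TGF-beta-stimulated HEPG2 CAGA-GFP cells, 500 pg/mL final, 18 h at 37 degrees C in DMEM plus 1% FBS, normalized to unstimulated and DMSO-stimulated controls.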
ATXN viability = Viability Counterscreen for Primary qHTS for Inhibitors of ATXN expression; 400,000 compounds, 0.49% hits; AID 651635, 2014; S2 cells (HEK-293 line with an ATXN2-luciferase reporter) viability, CellTiter-Fluor protease fluorescence, 24 h; Potency, µM (series often up to 56.7 µM), most hits filed as cytotoxic; further: potency means the concentration at half of the fitted maximal effect; nearly all actives have a fitted effect of over 40% in size
Numbers without * were called inactive; i = inactive; ? = inconclusive; . = no result shown; ! = not active in a repeat; [ ] = another dose, or the depositor's remark. Unless noted, the call rests on the fitted dose curve; in most records, active means well fitted curve in the direction sought with a large enough effect; inconclusive means small, poorly fitted or top-dose-only effect, or another doubt; inactive means no such curve, though single readings can be large; an effect the other way counts as inactive or inconclusive.

SMILES	ATXN2 expr inh	IL1B secr inh	HepG2 viability	TGFb inhibitor	ATXN viability
CN[C@@H]1C[C@H]2O[C@@](C)([C@H]1OC)n1c3ccccc3c3c4c(c5c6ccccc6n2c5c31)C(=O)N[C@H]4O	1.22µM*	.	.	.	.
CC(SC1=NCCS1)C(=O)Nc1nnc(-c2ccc(F)cc2)s1 (stereo unspecified)	17.9%	-52.8*	-12.5%	15.1%	i
CCOC(=O)Nc1ccc2c(c1)C(=NO)c1ccccc1-2	18.6%	-75.2*	-23.0%	0.0%	?
CN(C)CCCN(C(=O)c1cccs1)c1nc2ccc(F)cc2s1	-11.9%	.	-22.6%	-2.2%	i
N#CC1=C2SCC(O)(c3ccccc3)N2C(=O)CC1c1cccs1 (stereo unspecified)	34.3%	?	-25.2%	0.8%	i
C[C@@H](CSc1ccc(Br)cc1)CN1CC[C@H](NC(=O)OCc2ccccc2)CCC1=O	-38.9%	-4.0	-23.5%	11.2µM*	?
Cc1ccc(-c2nnc(N3CCC(C)CC3)c3ccccc23)cc1	.	-14.2	-26.6%	?	?
CC(=O)NC(CC(=O)NNC(=O)C(C)Oc1ccccc1F)c1ccccc1 (stereo unspecified)	9.1%	23.7	4.7%	-9.8%	i
COc1ccc(C2CC(c3cccs3)=NN2C(=O)CN2CCCCC2)cc1 (stereo unspecified)	40.3%	-65.0*	-3.1%	-1.8%	i
COCC(=O)Nc1cc(C(=O)N2CC3(C)CC2CC(C)(C)C3)c2c(c1)nc(-c1ccncc1)n2C (stereo unspecified)	.	.	.	.	i
CNC(=O)c1c(-c2ccc(F)cc2)oc2cc(N(CCO)S(C)(=O)=O)c(C3CC3)cc12	-18.5%	.	.	.	.
C=CC(=O)N1C/C(=C/c2ccc(F)cc2)C(=O)/C(=C\c2ccc(F)cc2)C1	5.62µM*	-84.5*	20µM*	?	7.08µM*
CN(C)S(=O)(=O)c1cccc(NC(=O)c2ccc(COc3ccccc3)cc2)c1	?	-72.5*	-32.8%	-20.8%	12.6µM*
CC(=O)C1=C(c2ccccc2)N(C(C)=O)n2c(C)nnc2S1	?	-96.9*	-83.0%	?	?
O=C(CN1C(=O)COc2ccc(S(=O)(=O)NC3CCCC3)cc21)Nc1ccc(F)c(Cl)c1	-3.0%	.	-49.3%	12.6µM*	?
COc1cc(=O)n2c(c1C(=O)NCc1ccc3c(c1)OCO3)CCN(C(=O)c1ccccc1F)CC2	.	.	.	.	i
OCCN(CCO)c1cc2c3ccccc3ccc2c2ccccc12	?	-65.2*	-17.3%	?	i
C#CCOCCOCCOCCNc1nc(N2CCN(C(=O)CCCCCCCCCCNC(=O)[C@H](CCCCN)n3cc(C)nn3)CC2)nc(N2CCN(C(=O)CCCCCCCCCCNC(=O)[C@H](CCCN=C(N)N)n3cc(C[C@@H](C)CC)nn3)CC2)n1	?	-101.7*	-101.4%	?	?
C#CCOCCOCCOCCNc1nc(N2CCN(C(=O)CCCCCCCCCCNC(=O)[C@@H](CCC(=O)O)n3cc(CCCCCN)nn3)CC2)nc(N2CCN(C(=O)CCCCCCCCCCNC(=O)[C@H](CO)n3cc(CCCSC)nn3)CC2)n1	-3.6%	-55.8*	18.0%	2.1%	i
CCOC(=O)Nc1ccc2c(c1)Nc1ccccc1S2	0.7%	-65.6*	-23.2%	-24.0%	?
C=C1C=C(C(F)F)n2ncc(C(=O)N3CCc4ccccc4C3)c2N1	.	.	20.0%	9.1%	.
S=C(NCCc1ccccc1)NCc1cccc(Cl)c1	1.1%	7.7	-44.2%	12.6µM*	i
CCc1ccc2[nH]c(=O)c(CN(Cc3ccccc3)C(=O)Nc3ccccc3OC)cc2c1	-25.1%	-58.5*	-24.3%	-22.7%	?
Cc1cc(C)c(S(=O)(=O)Nc2cc(SCC(=O)O)c(O)c3ccccc23)cc1C	?	-87.7*	-106.2%	?	.
CC(C)(CO)NC(=O)c1cnn(-c2ncc3c(n2)-c2ccccc2CC3)c1C1CC1	.	.	.	.	i
SMILES	ATXN2 expr inh	IL1B secr inh	HepG2 viability	TGFb inhibitor	ATXN viability
COc1ccc(CN=Cc2c(O)[nH]c3ccccc23)cc1	-10.5%[11.3 µM]	-4.8	-27.0%	-26.3%	?
CCc1ccc(NC(=O)Cn2c(=O)n(CCCCC(=O)NCCc3ccc(Cl)cc3)c(=O)c3ccccc32)cc1	2.8%	.	-2.6%	1.1%	i
CCCC(=O)NC(c1ccco1)c1cc([N+](=O)[O-])c2cccnc2c1O (stereo unspecified)	?	90.3	-41.3%	-24.1%	i
O=C(N[C@@H]1CCC(=O)N(CC[C@H](Sc2ccc(Br)cc2)c2ccccc2)CC1)OCc1ccccc1	-32.2%	?	2.7%	?	?
CCc1nnc(SCc2cc(C)ccc2C)c2cc3sc(C)cc3n12	.	.	-15.3%	?	.
CCOC(=O)c1c(S(=O)(=O)N2CCCC(C(=O)N3CCN(c4cc(C)ccc4C)CC3)C2)c(C)n(C)c1C (stereo unspecified)	2.5%	.	-9.3%	?	i
COc1ccc(CNc2ccc(Cl)cc2)cc1Cn1ccnc1	-1.9%	-70.8*	-16.6%	-1.1%	i
Cc1nc(SCC(=O)N(CC(C)C)C2CCS(=O)(=O)C2)c2ccccc2n1 (stereo unspecified)	15.3%	-24.3	-9.4%	1.1%	i
CCCCCn1c(=NC(=O)c2ccco2)c(C(=O)OCC)cc2c(=O)n3ccccc3nc21	5.7%	-74.1*!	-24.3%	?	i
CCOC(=O)c1c(NC(=O)c2cc(-c3ccc(Br)cc3)on2)sc(C)c1C	.	.	-0.3%	0.2%	.
CC(C)CCn1c(SCc2ccc(F)cc2Cl)nc2ccsc2c1=O	.	.	-1.2%	0.0%	.
CC(=O)Nc1ccc(SCC(=O)Nc2ccc3c(c2)OCCO3)cc1	2.2%	-16.0	3.55µM*	4.1%	i
COc1ccc(/C=N/Nc2cc(C)nc(-n3nc(C)cc3C)n2)cc1	20µM*	-99.4*	-24.3%	0.0%	?
S=C(N/N=C/c1cccs1)NC1CC2CCC1C2 (stereo unspecified)	-15.3%	.	-14.8%	-25.4%	?
CC1=NN(C(=O)c2ccc(Br)cc2)C(O)(C(F)(F)OC(F)(F)F)C1 (stereo unspecified)	-7.8%	-54.8*	-60.1%	15.8µM*	i
O=C(O)c1ccc(N/N=C/c2cn(Cc3ccccc3F)c3ccccc23)cc1	103.8%	0.0	-20.6%	11.2µM*	i
CCCCn1c(=N)n(CC(O)c2ccccc2)c2ccccc21 (stereo unspecified)	-30.7%	-67.0*	-16.5%	3.7%	i
Cc1cccc(N2CCN(C(=O)CCNS(=O)(=O)c3ccc4c(c3)oc(=O)n4C)CC2)c1C	-33.3%	-67.3*	-5.8%	-26.0%	i
CCN(CC)c1nc2cc(C)ccc2cc1/C=C(\C#N)C(N)=O	.	-57.6*	1.4%	?	i
O=C(Nc1ccc(N2CCN(C(=O)c3cccs3)CC2)c(Cl)c1)c1cccnc1	22.4µM*	-78.5*	-20.9%	-8.5%	i
O=C(NCc1ccccc1Br)c1cnc2sc(N3CCCCCC3)nn2c1=O	.	.	-4.1%	-24.8%	.
N#C/C(=C/c1ccc(N2CCOCC2)o1)c1nc2ccccc2[nH]1	-3.2%	-22.4	-25.2%	248.1%	?
O=[N+]([O-])c1cccc(S(=O)(=O)N2CCN(c3nc(-c4ccccc4)nc4ccccc34)CC2)c1	.	.	3.3%	0.9%	.
Nc1c(C(=O)NCC2CCCO2)c2nc3ccccc3nc2n1-c1ccccc1 (stereo unspecified)	-7.2%	0.0	-12.9%	?	.
